Test results taken from paper PMC4552634, “A New Set of Chemical Starting Points with Plasmodium falciparum Transmission-Blocking Potential for Antimalarial Drug Discovery” (PLoS ONE, 2015).
Out of some 13,000 compounds screened, about 3,200 (25%) showed an effect of 50% or more. This is one part of the list.

The molecules below were run on P. falciparum stage V gametocytes. Settings: 48 h, 5 µM; inhibitor.
Design: BacTiter-Glo ATP luminescence viability of purified stage V gametocytes in 384-well plates, per cent inhibition versus DMSO

Compound	% Inhibition [%]
CC1(C)[C@H]2CC[C@@H](CNc3nc(NCCc4cnc[nH]4)nc(Nc4ccc5c(c4)OCO5)n3)[C@@H]1C2 [TCMDC-139738]	-17.51
O=C(CSc1nc(-c2ccccc2Cl)ns1)Nc1ccc2c(c1)OCO2 [TCMDC-124546]	53.36
CCN1CCN(CCCNc2c3ccc(Cl)cc3nc3ccc(O)cc23)CC1 [TCMDC-137583]	70.77
COc1ccc(CNCc2ccccc2)cc1-c1ccc(OC)c(S(=O)(=O)NCCN2CCCC2)c1 [TCMDC-132250]	31.04
OC(c1cccc2ccccc12)C1CN(CCc2ccccc2)CCC1(O)c1ccccc1 (stereo not drawn) [TCMDC-131998]	42.45
COc1ccc(CCNCCCCCCNCCc2cccc([N+](=O)[O-])c2)cc1OC [TCMDC-131262]	82.84
CC(=O)Oc1cc(OCc2ccccc2)c(OC(C)=O)c(OCc2ccccc2)c1 [TCMDC-123938]	-24.96
O=C(O)CCSc1ncnc2nc[nH]c12 [TCMDC-125870]	-3.326
COc1cc2c(cc1OC)C(C)(C)CN1Cc3c(c(CO)c(OC)c(OC)c3OC)CC21 (stereo not drawn) [TCMDC-137250]	-48.53
COC(=O)C(c1ccc(NC(=O)[C@H](CC(C)C)NC(=O)OC(C)(C)C)cc1)c1ccc(NC(=O)[C@H](CC(C)C)NC(=O)OC(C)(C)C)cc1 [TCMDC-131874]	-21.29
Cc1cc(N[C@@H](CC(C)C)C(=O)NCc2cccs2)nc(Nc2ccccc2)n1 [TCMDC-134739]	-4.41
Cc1nc2ccc3ccc(CNc4ccc(C(=O)CC(CCC(=O)O)C(=O)O)cc4)cc3c2c(=O)[nH]1 (stereo not drawn) [TCMDC-137855]	12.05
O=C(Nc1ccc(OC2CCN(Cc3ccc(F)cc3)C2)c(Cl)c1)c1cccs1 (stereo not drawn) [TCMDC-133757]	50.68
Cc1ccc(Nc2ccnc3ccc(C(F)(F)F)cc23)cc1O [TCMDC-138307]	-31.91
CC(C)(C)c1ccc(CNC(=O)c2ccc(CNC3CCC(N)CC3)s2)cc1 (stereo not drawn) [TCMDC-140777]	101.7
NCCc1cccc(-c2cnc3[nH]cc(-c4ccc(C(=O)O)cc4)c3c2)c1.O=C(O)C(F)(F)F [TCMDC-136363]	-2.826
Cc1cnc(Nc2cccc(CCN3CCOCC3)c2)nc1NC(C)C [TCMDC-133533]	57.17
O=C(N[C@@H](CC1CCCCC1)C(=O)NCCN1CCCCC1)c1ccc(O)c(-c2ccc(Cl)c(Cl)c2)c1 [TCMDC-140862]	10.77

Compound	% Inhibition [%]
CCN(CC)CCN(Cc1ccc(-c2ccc(C(F)(F)F)cc2)cc1)C(=O)Cn1c(CCc2cccc(F)c2F)nc(=O)c2cccnc21 [TCMDC-141013]	97.72
O=C(/C=C/c1ccc(Cl)c(Cl)c1)N1CCC(NCc2ccc3[nH]ccc3c2)CC1 [TCMDC-134198]	36.44
COc1cc(Cc2cnc(N)nc2N)cc(OCCCCC2SC(=O)NC2=O)c1Br (stereo not drawn) [TCMDC-137240]	11.21
CCCc1ccc(S(=O)(=O)NC2CCN(C(=O)Nc3ccc(I)cc3)CC2)cc1 [TCMDC-139436]	4.903
COc1ccccc1CCNc1nc(C)cc(NCCC(=O)Nc2ccccc2)n1 [TCMDC-134800]	76.83
Cc1cc(N[C@@H](Cc2ccccc2)C(=O)NCCc2ccccc2)nc(NCc2ccccc2C)n1 [TCMDC-134907]	-0.7865
Cc1cc2c(cc1C(F)(F)F)N(C(=O)Nc1cc(C(=O)NC3CCN(Cc4ccccc4)C3)cc(C(F)(F)F)c1)CC2 (stereo not drawn) [TCMDC-139921]	12.41
COc1cccc(C(=O)NCc2n[nH]c(=S)n2-c2ccc(Cl)c(Cl)c2)c1 [TCMDC-123816]	81.2
COc1ccc2nc3cc(Cl)ccc3c(Nc3ccc(Oc4ccc(Nc5c6ccc(Cl)cc6nc6ccc(OC)cc56)cc4)cc3)c2c1.Cl [TCMDC-137674]	-12.74
Cc1nn(-c2ccccc2)c2nc(-c3ccccc3)cc(C(=O)N3CCOCC3)c12 [TCMDC-124527]	-18.66
COc1ccc(-c2ccc(S(=O)(=O)Nc3cc4c(cc3OC(C)C)CCN(C)CC4)cc2)cc1 [TCMDC-141487]	10.97
CC(=NNC(=S)NCc1ccco1)c1ccccn1 [TCMDC-137906]	99.6
COc1ccc(COc2c(OC)cc(Cc3cnc(N)nc3N)cc2OC)cc1 [TCMDC-138619]	7.542
CN(C)C(=O)O[C@@H]1CN[C@H](C#Cc2cc3ncnc(Nc4ccc5c(cnn5Cc5cccc(F)c5)c4)c3s2)C1 [TCMDC-135233]	25.46
Cc1[nH]c(C)c(-c2ccc(S(=O)(=O)c3ccc(Cl)cc3)cc2)c(=O)c1Cl [TCMDC-137412]	67.97
O=C(NC1CC1)c1cnc(N2CCCC(c3ccccc3)C2)c(Cl)c1 (stereo not drawn) [TCMDC-134608]	7.948
CC(=O)Nc1ccc(CN2CCC(NC(=O)c3ccc(-c4cccc(F)c4)s3)CC2)cc1 [TCMDC-134333]	6.679
CC1CN(Cc2ccc(-c3ccc(-c4nc5cc(F)ccc5[nH]4)cc3)cc2)CC(C)O1.O=C(O)C(F)(F)F (stereo not drawn) [TCMDC-133831]	-15.75
